# Screens as filed in PubChem.
# HCV inhibitor = HCV inhibition; Potency, µM (series often up to 41.8 µM), for the others: at the top dose activity change, negative = inhibition, usual class: inhibitors; AID 651820; Huh7.5.1 HCVcc-Cre infection, luciferase reporter, 44 h; 3.4% of 340,000 active; active = well fitted inhibition curve with a large enough effect; inconclusive = small, poorly fitted or top-dose-only effect, or another doubt; inactive = no such curve, though single readings can be large or run the other way; note: potency is the fitted concentration of half-maximal effect
#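 Infectious HCVcc-Cre (~0.5 moi) was added to cells just after compound, with cells seeded 4 h earlier at 1,000 per well. Luciferase activity after 44 h culture reported infection; substrate was incubated 15 min at room temperature before reading.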
# Vaccinia mCherry = vaccinia inhibition (mCherry reporter) | Vaccinia virus mCherry reporter infection, fluorescence | Potency, µM (top dose mostly 36.5 µM), without a hit: at the highest dose activity change, negative = inhibition, usual class: inhibitors | 0.63% of 310,000 active | AID 720579; calls by dose curve; tested in A549 cells; note: potency is the fitted concentration of half-maximal effect; nearly all actives have a fitted effect of over 35% in size
# Vaccinia Venus = inhibitors of vaccinia virus (Venus reporter); Vaccinia virus Venus reporter expression, fluorescence; 0.46% of 330,000 active; Potency, µM (top dose mostly 36.5 µM), for inactives: top-dose activity change, negative = inhibition, actives largely listed as inhibitors; calls by dose curve; tested in A549 cells; note: potency is the fitted concentration of half-maximal effect; nearly all actives have a fitted effect of over 30% in size
# Marburg entry inh = blocks Marburg virus binding to or entry into cells | AID 540276 | 1.8% of 300,000 active | Marburg virus pseudotyped entry inhibition, cell reporter | Potency, µM (titrated, usually from 37.8 µM), for the others: top-dose activity change, negative = inhibition, actives largely listed as inhibitors; calls by dose curve; tested in HEK293 cells; note: potency is the fitted concentration of half-maximal effect
# Lassa entry inh = blocks Lassa virus binding to or entry into cells. Potency, µM (doses to about 37.9 µM), without a hit: top-dose activity change, negative = inhibition, usual class: inhibitors. AID 540256. Lassa virus pseudotype entry inhibition, cell reporter. 1.2% of 300,000 active; calls by dose curve; tested in HEK293 cells; note: potency is the fitted concentration of half-maximal effect; nearly all actives have a fitted effect of over 50% in size
# HCMV inh = blocks human cytomegalovirus replication; activity change, negative = inhibition, % at 57.5 µM; AID 1259415; HFF cells, HCMV-luciferase reporter, 72 h; active compounds read low; 4.5% of 410,000 active; in the data active = activity change below about -60%; inconclusive = no clear call, values can overlap the other calls; inactive = above about -39%
#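 Two-dose cell screen: HFF monolayers treated with compounds and infected with luciferase-expressing HCMV at 1 PFU/cell, 72 h at 37C, then lysed for luciferase measurement.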
# * marks the source's active call; other numbers are inactive results; i = inactive; ? = inconclusive; nt = no result shown; [ ] = dose if it differs, or a comment. This is a sample that favours compounds with a hit; in the whole collection about 7.8% have one here. % is set by controls: 0 for no effect and ±100 for the full control effect.
SMILES,HCV inhibitor,Vaccinia mCherry,Vaccinia Venus,Marburg entry inh,Lassa entry inh,HCMV inh
Cc1onc(-c2c(F)cccc2Cl)c1-c1ncc(-c2ccc(Cl)cc2)o1,nt,nt,nt,nt,nt,-76.0*
CC(C)(C)NC(=O)CSc1nc2ccc(Nc3nc(N4CCOCC4)nc(N4CCOCC4)n3)cc2s1,-24.4%,nt,nt,nt,nt,-66.0*
COc1cc(OC)c(N(C)C(=O)c2cc3c(s2)-c2ccccc2OC3)cc1Cl,nt,0.3%,9.3%,-3.2%[46.1 µM],nt,-14.9
C=CCNc1ncnc2c1ncn2C1OC(CO)C(O)C1O (centres undefined),?,?,?,14.1µM*,?,-16.2
COc1ccc(-c2noc(-c3ccccc3Cl)n2)cc1OC,10µM*,-3.7%,-0.9%,13.4%,-27.0%,60.6
CCOc1ccc(OCc2ccc(C(=O)NCc3ccncc3)o2)cc1,7.08µM*,i,-16.6%,0.2%,21.5%,1.6
COc1ccc(OC)c(NC(=O)Cc2coc3ccc(C(C)C)cc23)c1,nt,-6.8%,-9.3%,-29.3%[46.1 µM],-4.8%[46.1 µM],-6.7
CCCN1C2CCCC1CC(NC(=S)Nc1ccc(OC)cc1)C2 (centres undefined),-19.1%,nt,nt,nt,nt,-64.0*
Cc1ccc(CSc2nnc3[nH]c(=O)cc(C)n23)cc1,nt,i,-7.8%,nt,-11.6%[46.1 µM],-3.2
CN(C)c1ccc(CNC(=O)c2cnc3sc(N4CCCCCC4)nn3c2=O)cc1,nt,-14.1%,-14.5%,nt,?,61.9
CC(C)NC(=O)c1ccc(-n2c(=S)[nH]c3ccccc3c2=O)cc1,nt,nt,nt,nt,nt,-84.0*
Cc1cc(C(=O)COC(=O)c2ccccc2Br)c(C)n1CC1CCCO1 (centres undefined),?,-23.3%,3.7%,?,?,nt
CCCc1cc(-c2nc(N)ncc2-c2ccc3c(c2)OCCCO3)c(O)cc1OC,?,?,12.6µM*,?,?,?
CCOCCOC(=O)c1[nH]c2c(c1C)C(=O)CC(c1ccccc1)C2 (centres undefined),?,-15.3%,?,?,?,-71.0*
Cc1ccc(Cn2ccnc2SCC(=O)Nc2ccccc2C(F)(F)F)cc1,nt,i,-5.3%,nt,10.7%[46.1 µM],?
O=C(Cc1nc2ccccc2[nH]1)c1ccc(Cl)cc1,?,-9.2%,-12.3%,2.8%[46.1 µM],nt,-23.3
CCc1cccc(C)c1NC(=S)NCCc1c(C)[nH]c2ccc(C)cc12,35.5µM*,17.8µM*,?,?,?,-71.7*
COc1cc(/C=N\n2nnnc2N)ccc1O,nt,nt,nt,10.1%,nt,nt
CC(C)C(=O)N[C@@H]1c2ccccc2CC[C@@H]1OCc1ccccc1,1.8%,i,0.0%,nt,nt,-82.2*
CCOC(=O)CSc1nc2c(sc3ccccc32)c(=O)n1Cc1ccc(OC)cc1,nt,1.6%,0.5%,nt,8.0%[46.1 µM],11.7
O=C(Nc1ccc2snnc2c1)Nc1cccc2ccccc12,10µM*,?,?,?,?,-88.5*
O=C(Cc1ccccc1[N+](=O)[O-])c1ccccc1[N+](=O)[O-],nt,nt,nt,nt,nt,-13.8
CC(C)C(=O)N1CCN(c2ccccc2NC(=O)c2ccc(C#N)cc2F)CC1,5.9%,0.0%,-2.0%,?,-2.2%,23.6
CCOC1(OCC)C(c2ccc(N)cc2)C(C#N)(C#N)C1(OCC)OCC (centres undefined),19.4%,nt,nt,?,-3.0%,49.5
COc1cc(=O)n2c(c1C(=O)NC(C)c1ccco1)CCN(C(=O)c1cc(C)cc(C)c1)CC2 (centres undefined),nt,-15.9%,-12.3%,nt,nt,nt
SMILES,HCV inhibitor,Vaccinia mCherry,Vaccinia Venus,Marburg entry inh,Lassa entry inh,HCMV inh
O=C(NC1CCS(=O)(=O)C1)c1ccc(-c2ccc(Br)cc2)o1 (centres undefined),11.2µM*,-11.3%,-22.1%,7.1%,-11.1%,-13.2
Cc1ccc(C)c(SCC(=O)Nc2cccc(S(=O)(=O)NC3=NCCCCC3)c2)c1,?,i,-16.6%,?,-7.6%,-29.6
CC(C)NC(=O)Cn1ncn2c(cc3cc(F)ccc32)c1=O,nt,-0.8%,5.9%,-13.7%[46.1 µM],nt,5.3
Cc1nn(CC(=O)NCc2ccccc2Br)c(=O)c2cc3occc3n12,nt,-8.8%,-0.1%,22.6%[46.1 µM],nt,4.5
COC(=O)c1cn(C(=O)c2ccc(OC)cc2)c2ccccc12,?,-22.1%,?,?,-19.5%[46.1 µM],-65.5*
ClCCN(CCCl)c1ccc(-n2cnc3c(Cl)ncnc32)cc1,12.6µM*,-9.0%,-2.0%,?,?,-18.8
COC(=O)c1cc2c(ccn2-c2ccc(F)cc2)n1Cc1ccc(OC(C)=O)cc1,8.91µM*,-8.0%,-29.2%,-1.3%,?,-0.9
Cn1cccc1/C=N/n1c(-c2ccccc2)n[nH]c1=S,13.8%,6.4%,10.7%,?,?,10.0
O=C(NNC(=O)c1cccnc1SCc1cccc([N+](=O)[O-])c1)c1cccnc1,2.9%,-7.2%,12.3%,-17.9%,-0.8%,-5.8
COc1ccc([C@]23Cc4cc(C#N)ccc4[C@H](O2)c2c(cc(C)n(-c4ccccc4)c2=O)O3)cc1,nt,nt,nt,2.3%[14.2 µM],nt,nt
CCCCCc1nc2sc3c(c2c(=O)n1NC(=O)c1ccc([N+](=O)[O-])cc1)CC(C)(C)OC3,?,-2.5%,?,?,?,-89.3*
COc1ccc(-c2cc(NC=O)c3ncc(-c4cccc(C(=O)NCCN(C)C)c4)n3c2)cn1,nt,i,-11.1%,nt,nt,-62.6*
O=C(COc1ccc(Br)cc1Br)NC1CCCC1,?,nt,nt,nt,nt,-62.7*
CCOCCCNCc1ccc(OC)cc1,17.2%,-14.6%,-16.1%,0.0%,10.1%,28.4
CCCN1CCC(N2CCN(c3cccc(C(F)(F)F)c3)CC2)CC1,11.2µM*,nt,nt,?,?,-21.6
COc1ccc(C)cc1NC(=O)C(Cc1ccccc1)NS(=O)(=O)c1cccs1 (centres undefined),nt,-6.7%,2.1%,nt,-2.3%[46.1 µM],-13.2
CC(C)(CNC(=O)c1cnn(-c2ncc3c(n2)-c2ccccc2CC3)c1C1CC1)N1CCOCC1,nt,i,-10.1%,nt,nt,nt
Cc1ccc(NC(=O)CSc2nc(=O)n(Cc3ccco3)c3c2CCC3)cc1F,nt,-22.1%,-17.9%,nt,4.7%[46.1 µM],-25.1
CN(C)C(=O)CCc1ccc2c3c([nH]c2c1)[C@]1(C)[C@@H](C(=O)N2CCCCC2)C[C@H](CC(=O)NCC24CC5CC(CC(C5)C2)C4)C(=O)N1CC3,-22.2%,-24.1%,-19.2%,0.3%,nt,-90.1*
O=C(Nc1nnc(-c2ccccc2Cl)o1)c1ccc(S(=O)(=O)N2CCCCCC2)cc1,?,-17.6%,-27.7%,?,?,nt
CC(=O)Oc1ccc(C(=O)Nc2ccc(C3(C#N)CCCC3)cc2)cc1,14.1µM*,nt,nt,nt,nt,61.4
O=S(=O)(c1ccc(OC(F)(F)F)cc1)N1CCC(O)(c2cccc(C(F)(F)F)c2)CC1,8.91µM*,nt,nt,nt,nt,3.6
O=C(Nc1ccc(-c2nc3cccnc3s2)cc1)c1ccco1,?,i,?,nt,nt,41.5
